Data as given in PubChem BioAssay (NCATS).
Results filed as inconclusive are left out. The source made the active and inactive calls. Calls come from the whole dose curve; as a rule, active = well fitted cell-killing curve with a large enough effect; inconclusive = small, poorly fitted or top-dose-only effect; inactive = no such curve, though single readings can be large or run the other way.
% is set by controls: 0 for no effect and ±100 for the full control effect; potency is the fitted concentration of half-maximal effect.

Assay: qHTS of pediatric cancer cell lines to identify multiple opportunities for drug repurposing: Primary screen for A673 cells (AID 1347092); note: nearly all actives have a fitted effect of over 45% in size
Details: A673 Ewing sarcoma viability, CellTiter-Glo ATP luminescence, 48 h; series mostly up to 46 µM; activity change, negative = cytotoxic: at the top concentration
Excerpt: Drug repurposing or repositioning has been offered as a strategy for drug development in oncology programs. This approach has special potential for childhood cancers and other rare or orphan diseases, where the expected return on new drug development has been a disincentive to pharmaceuticals. […] In this project we exploit the poly-pharmacology of drugs to discover new indications via phenotypic screening of a panel of 19 well-characterized cell lines derived from solid tumors seen in children and adolescents. The goal is to identify approved drugs with previously unrecognized anticancer properties that has the potential to reveal new mechanisms and biological processes involved in carcinogenesis or drug resistance. We employed a titration-based paradigm (quantitative high-throughput screening or qHTS), where all compounds were tested at multiple concentrations for their effect on cell viability. Concentration-response curves (CRCs) were derived directly from the primary screen, and both potency and efficacy values were used to identify compounds with robust bioactivity profiles. We screened the NIH Chemical Genomics Center (NCGC) Pharmaceutical Collection (NPC) and Mechanism Interrogation Plate (MIPE) small molecule collections of approved and investigational compounds against these cell lines; and measured metabolically active cells after 48 hours of compound treatment as a proxy for cell viability. […] Assay Submitter: Nathalia J. Martinez, National Center for Advancing Translational Sciences, National Institutes of Health, Rockville, MD, USA; email: natalia.martinez@nih.gov. Shen, M et al. Quantitative high-throughput phenotypic screening of pediatric cancer cell lines identifies multiple opportunities for drug repurposing. Oncotarget 2017 Dec 19;9(4):4758-4772. PMID 29435139.
The cells were obtained from University of North Carolina (UNC), Pediatric Preclinical Testing Program (PPT), and Coriell Institute (CI). qHTS cell viability assay: Cells were assayed in growth media at a density of 500-1,000 cells/well. Five microliters of cells were dispensed into 1,536-well, white, solid-bottom, TC-treated plates (Greiner Bio One) using a multidrop dispenser and incubated at 37 degrees C, 5% CO2, under a humidified atmosphere for 5 hours. Twenty-three nanoliters of compounds and controls (neutral control DMSO or positive control bortezomib at final concentration of 2.3 uM) were subsequently transferred by Kalypsys pintool. For primary screens, the MIPE collection was tested at 11-point dilutions (final concentrations range from 0.78 nM to 46 µM) and the NPC collection at 8-point dilutions (final concentrations range from 0.59 nM to 46 µM). Compounds tested in follow-up screens were assayed at 11-point dilutions. Cells were incubated for 48 hours, followed by addition of 3 uL of CellTiter-Glo (Promega). After a 15min incubation at room temperature, samples were analyzed for luminescence intensity using a ViewLux High-throughput CCD imager equipped with clear filters.
In the case of CC(C)[C@@H]1CC[C@@H](C)CC1=O, the “activity change, negative = cytotoxic” value is reported as 5.9% (inactive). With CC(C)(C)NC[C@H](O)COc1cccc2c1CCCC2=O the “activity change, negative = cytotoxic” value was -12.6% (inactive). With CC1(COc2ccc(CC3SC(=O)NC3=O)cc2)CCCCC1 (stereo not given) the “activity change, negative = cytotoxic” value was -0.49% (inactive). With O=C(O)C(Cc1cc(I)c(O)c(I)c1)c1ccccc1 (stereo not given) the “activity change, negative = cytotoxic” value was -25.1% (inactive). For CCOc1ccc(NC(C)=O)cc1, the “activity change, negative = cytotoxic” value was -13.7% (inactive). For C#C[C@]1(O)CC[C@H]2[C@@H]3CCC4=CC(=O)CC[C@@H]4[C@H]3CC[C@@]21CC, the “activity change, negative = cytotoxic” value was -3.78% (inactive). With CCc1oc2ccccc2c1C(=O)c1cc(I)c(O)c(I)c1 the “activity change, negative = cytotoxic” value was -24.6% (inactive). For O=C1C(CCS(=O)c2ccccc2)C(=O)N(c2ccccc2)N1c1ccccc1 (stereo not given), the “activity change, negative = cytotoxic” value was 17% (inactive). With C=C[C@H]1CN2CC[C@H]1C[C@H]2[C@H](O)c1ccnc2ccc(OC)cc12 the “activity change, negative = cytotoxic” value was -14.6% (inactive). In the case of O=C(NC1CCN(CCc2c[nH]c3ccccc23)CC1)c1ccccc1, the “activity change, negative = cytotoxic” value is reported as -0.0645% (inactive). In the case of NCCNC(=O)c1ccc(Cl)cn1, the “activity change, negative = cytotoxic” value is reported as 4.01% (inactive). For COc1ccc(S(=O)(=O)N2c3ccc(Cl)cc3[C@@](O)(c3ccccc3Cl)[C@H]2C(=O)N2CCC[C@@H]2C(N)=O)cc1OC, the “activity change, negative = cytotoxic” value was -3.63% (inactive). In the case of CN1CCN(C2=Nc3ccccc3Sc3ccc(Cl)cc32)CC1, the “activity change, negative = cytotoxic” value is reported as -11% (inactive). For CCN1CCN(C(=O)N[C@@H](C(=O)N[C@@H]2C(=O)N3C(C(=O)O)=C(CSc4nnnn4C)CS[C@H]23)c2ccc(O)cc2)C(=O)C1=O, the “activity change, negative = cytotoxic” value was -6.18% (inactive). In the case of CN1CCN(c2cc3c(cc2F)c(=O)c(C(=O)O)cn3-c2ccc(F)cc2)CC1, the “activity change, negative = cytotoxic” value is reported as -0.558% (inactive). With CCN1/C(=C/C=C/c2sc3ccccc3[n+]2CC)Sc2ccccc21 the Potency was 0.58 µM (active). For CC(C)(Cc1c[nH]c2ccccc12)NCC(O)COc1ccccc1C#N (stereo not given), the “activity change, negative = cytotoxic” value was -16.8% (inactive). For CC[C@]12CCCN3CCc4c(n(c5ccccc45)C(=O)C1)[C@@H]32, the Potency was 10.6 µM (active). In the case of O=C(CCN1CCN2CCCC2C1)N1c2ccccc2Sc2ccc(Cl)cc21 (stereo not given), the “activity change, negative = cytotoxic” value is reported as -29.8% [at 16.1 µM] (inactive). With CN(C)CCOC(=O)C(c1ccccc1)C1(O)CCCC1 (stereo not given) the “activity change, negative = cytotoxic” value was -15.5% (inactive). With CC(CNC1CCCCC1)OC(=O)c1ccccc1 (stereo not given) the “activity change, negative = cytotoxic” value was -17.5% (inactive). In the case of Nc1ccc(S(=O)(=O)NCc2ccccc2)cc1, the “activity change, negative = cytotoxic” value is reported as -11.8% (inactive). In the case of OC[C@H]1O[C@@H]2O[C@H]3[C@H](O)[C@@H](O)[C@@H](O[C@H]4[C@H](O)[C@@H](O)[C@@H](O[C@H]5[C@H](O)[C@@H](O)[C@@H](O[C@H]6[C@H](O)[C@@H](O)[C@@H](O[C@H]7[C@H](O)[C@@H](O)[C@@H](O[C@H]8[C@H](O)[C@@H](O)[C@@H](O[C@H]1[C@H](O)[C@H]2O)O[C@@H]8CO)O[C@@H]7CO)O[C@@H]6CO)O[C@@H]5CO)O[C@@H]4CO)O[C@@H]3CO, the “activity change, negative = cytotoxic” value is reported as -11.6% (inactive). For COc1cc(C(=O)N2CCCCCCC2)cc(OC)c1OC, the “activity change, negative = cytotoxic” value was -8.13% (inactive). With CNCCCCOc1ccccc1Cc1ccccc1 the Potency was 26.6 µM (active). In the case of COc1ccc(CCN(C)CCCN2CCc3cc(OC)c(OC)cc3CC2=O)cc1OC, the “activity change, negative = cytotoxic” value is reported as -5.06% (inactive). With CCN[C@@H]1C[C@H](N)[C@@H](OC2OC(CN)=CCC2N)[C@H](O)[C@H]1O[C@H]1OC[C@](C)(O)[C@H](NC)[C@H]1O (stereo not given in full) the activity change, negative = cytotoxic was -2.55% [at 0.597 µM] (inactive). With NS(=O)(=O)c1cc(C(=O)O)cc(N2CCCC2)c1Oc1ccccc1 the “activity change, negative = cytotoxic” value was -9.75% (inactive). For O=C(O)c1ccc(S(=O)(=O)N(Cl)Cl)cc1, the “activity change, negative = cytotoxic” value was 0.0164% (inactive). For Nc1ccc(S(=O)(=O)Nc2cnc3ccccc3n2)cc1, the “activity change, negative = cytotoxic” value was 7.88% (inactive). With CN1CCN(c2c(F)cc3c(=O)c(C(=O)O)cn4c3c2SCC4)CC1 the “activity change, negative = cytotoxic” value was -4.02% (inactive). For Cc1ccc(-c2ncc(Cl)cc2-c2ccc(S(C)(=O)=O)cc2)cn1, the “activity change, negative = cytotoxic” value was 11.4% (inactive). For CCCCCCCCCCCCCC[N+](C)(C)Cc1ccccc1, the Potency was 13.3 µM (active). With N=C(N)N1CCc2ccccc2C1 the activity change, negative = cytotoxic was -18% [at 4.84 µM] (inactive). For N#C/C(=C1\SCC(c2ccccc2Cl)S1)n1ccnc1 (stereo not given), the “activity change, negative = cytotoxic” value was -6.25% (inactive). For CCc1cc(Cl)c(OC)c(C(=O)NC[C@@H]2CCCN2CC)c1O, the “activity change, negative = cytotoxic” value was -8.34% (inactive). In the case of CCCCCCCCCCCCCCC[C@H](O)[C@@H](N)CO, the “activity change, negative = cytotoxic” value is reported as 8.21% (inactive). In the case of Cc1cc2c(OCC(CNC(C)(C)C)OC(=O)c3ccccc3)cccc2[nH]1 (stereo not given), the “activity change, negative = cytotoxic” value is reported as -1.89% (inactive). In the case of CC(C(=O)O)c1cccc(Oc2ccccc2)c1 (stereo not given), the “activity change, negative = cytotoxic” value is reported as 3.93% (inactive). For CCN1CCCC(OC(=O)C(c2ccccc2)c2ccccc2)C1 (stereo not given), the “activity change, negative = cytotoxic” value was -11% (inactive).
